{"source": "PubChem BioAssay AID1034", "about": "(Columbia University Molecular Screening Center, 2008)", "test": "potentiators of TNFa-induced VCAM1 expression, confirmation, imaging, HUVEC, triplicate retest (AID 1034);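 further: scaled per plate between unstimulated and TNFa-stimulated DMSO control wells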", "settings": "HUVEC TNFa-stimulated VCAM-1 immunofluorescence imaging; at 2 µM; active compounds read high", "note": "The list shows a part of the results. Unmarked numbers belong to inactive results.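 How the source made its calls: active means activation above 30% in triplicate retests at 2 µM, then confirmed by visual review of the well images; inactive means the rest.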"}
{"smiles": "COC(=O)CN1C(=O)C2(C(C(=O)OC)=C(N)Oc3ccccc32)C2=C1CC(C)(C)CC2=O", "note": "(stereo unspecified)", "values": [{"measurement": "activation", "result": -16.1, "unit": "%"}]}
